Experiment [1] in a line: qHTS assay for small molecule agonists of the p53 signaling pathway - cell viability (AID 651633; calls by dose curve; also: nearly all actives have a fitted effect of over 30% in size; also: potency is read from the fitted curve at half-maximal effect). An outline of the steps: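 Viability counter-read: CellTiter-Glo luminescence (30 min, room temperature) in the same p53RE-bla plates. These plates had been exposed to compounds for 16 h at 37 C.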
A general note: In qHTS, concentration-response curves come from the screen itself.

Experiment [2] can be described thus: qHTS assay for small molecules that induce genotoxicity in human embryonic kidney cells expressing luciferase-tagged ATAD5 - cell viability (AID 651634; calls by dose curve; also: nearly all actives have a fitted effect of over 25% in size; also: potency is read from the fitted curve at half-maximal effect). Put shortly:
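Here HEK293T cells with the ATAD5 luciferase reporter are incubated with test compounds for 15.5 hr, and cytotoxicity is then gauged by measuring protease activity in live cells using fluorescence.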

Experiment [3] is described as follows: qHTS assay for small molecule disruptors of the mitochondrial membrane potential - cell viability (AID 720634; calls by dose curve; also: nearly all actives have a fitted effect of over 20% in size; also: potency is read from the fitted curve at half-maximal effect). Put shortly: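 Viability of HepG2 cells is scored from ATP content by luminescence; cells are exposed to compound for 1 hr at 37 C and 5% CO2, then dosed with m-MPI dye before the CellTiter-Glo reagent.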
Experiment [4] can be described thus: qHTS assay for small molecule disruptors of the mitochondrial membrane potential (AID 720635). Also: potency is read from the fitted curve at half-maximal effect. Put shortly:
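Mitochondrial membrane potential tracked with Mito-MPS dye, red aggregates (ex 540/em 590 nm) against green monomers (ex 490/em 535 nm). Compound treatment 1 hr at 37C, dye 30 min in HepG2.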

Experiment [5] in a line: qHTS assay to test for compound auto fluorescence at 590 nm (red) in HepG2 cells (AID 720674). Put shortly: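 1 hr compound incubation on HepG2 cells, 37 C, 5% CO2; plate read ex 540 nm / em 590 nm; intensities reported as Rose Bengal sodium equivalents.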
Experiment [6] can be described thus: qHTS assay to test for compound auto fluorescence at 460 nm (blue) in HEK293 cells (AID 720678). Put shortly: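 HEK293 cells (2,000 per well, medium with 10% dialyzed FBS) attached for 4-5 hr at 37C, then received compound and stood overnight at 37C, 5% CO2. Blue fluorescence was read at Ex/Em 405/460 nm and expressed relative to triamterene.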
Experiment [7] in a line: qHTS assay to test for compound auto fluorescence at 590 nm (red) in HEK293 cells (AID 720679). Put shortly:
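HEK293 cells (2,000/well, medium with 10% dialyzed FBS) attached for 4-5 hr at 37C, received 23 nL compound and were incubated overnight at 37C, 5% CO2. Red fluorescence was then read at 540/590nm Ex/Em, referenced to Rose Bengal sodium.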

Experiment [8] can be described thus: qHTS assay for small molecules that induce genotoxicity in human embryonic kidney cells expressing luciferase-tagged ATAD5 (AID 651632). Also: nearly all actives have a fitted effect of over 15% in size. Also: potency is read from the fitted curve at half-maximal effect. An outline of the steps:
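DMSO vehicle served as the control. HEK293T reporter cells, 16 hr at 37C, then 30 min Amplite at room temperature; ATAD5 induction is measured as luciferase activity.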

The nature of experiment [9]: qHTS assay to test for compound auto fluorescence at 535 nm (green) in HepG2 cells (AID 720675).

Unmarked numbers belong to inactive results. Records with an inconclusive call do not appear. Activity calls are given as the source filed them. Unless noted, calls follow the shape of the dose curve; as a rule, active = well fitted curve in the direction sought with a large enough effect in the repeat runs; inconclusive = weak or mixed curves; inactive = no such curve, though single readings can be large; an effect the other way counts as inactive or inconclusive.
% is scaled to controls: 0 for no effect and ±100 for the full control effect.

In the case of `O=C1c2ccccc2C(=O)C1c1nc2ccccc2c(Br)c1O`, the Potency entry in experiment [1], in [2], in experiment [3] and in experiment [6] was “inactive” each time. Further, in experiment [4], the Potency was 21.7 µM (active). Moreover, the call in experiment [5] and in experiment [7] was inactive.
`CCOC(=O)C1=C(C)NC(C)=C(C(=O)OC)C1c1cccc(Cl)c1Cl` (centres undefined): the Potency result in experiment [8], in [1] and in experiment [6] was “inactive” in each case. The Potency in experiment [4] is 19.7 µM (active). Besides, the outcome in experiment [5], in experiment [9] and in [7] was inactive.
`O=C(/C=C/c1ccccc1)OCCc1ccccc1`: the Potency entry in experiment [1], in [2], in experiment [3] and in experiment [6] was “inactive” each time. Besides, the call in [5], in experiment [9] and in experiment [7] was inactive.
Consider `CCCCCCCCC(CCCCCC)C(=O)O` (centres undefined), for which the Potency entry in [8], in [2], in experiment [3] and in [6] was “inactive” each time. Further, the compound was called inactive in experiment [5], in [9] and in experiment [7].
On to `NNC(=O)CP(=O)(c1ccccc1)c1ccccc1`, for which the Potency entry in experiment [8], in [1], in experiment [3] and in experiment [6] was “inactive” each time. Moreover, the call in experiment [5], in [9] and in [7] was inactive.
Take `CCOc1ccccc1O[C@H](c1ccccc1)[C@H]1CNCCO1`: the Potency result in experiment [8], in [1], in [3] and in [6] was “inactive” in each case. Moreover, the compound was called inactive in experiment [9] and in [7].
Regarding `C[C@@H]1CN(CCCn2c3ccccc3c3ccccc32)C[C@H](C)N1`, the Potency entry in experiment [8], in [3] and in experiment [6] was “inactive” in each case. Besides, the compound was called inactive in experiment [5], in [9] and in experiment [7].
Regarding `O=c1cc(-c2ccccc2)oc2ccc3ccccc3c12`, the Potency in experiment [8] is 0.077 µM (active); in experiment [3], 24.3 µM (active); in experiment [4] it was 8.63 µM (active). Moreover, the Potency result in experiment [2] is “inactive”. For the same compound, the call in experiment [5], in [9] and in experiment [7] was inactive.
Consider `C[C@]1(Cn2ccnn2)[C@H](C(=O)O)N2C(=O)C[C@H]2S1(=O)=O`, for which the Potency result in [8], in experiment [1], in experiment [3] and in experiment [6] was “inactive” throughout. The outcome in experiment [5], in experiment [9] and in experiment [7] was inactive.
Take `C=C(C)C(=O)OCCOCCOC(=O)C(=C)C`: the Potency result in [8], in [3], in experiment [4] and in experiment [6] was “inactive” each time. The outcome in experiment [5], in experiment [9] and in [7] was inactive.
With `O=C1Cc2ccccc2N1c1c(Cl)cccc1Cl`, the Potency entry in [8], in experiment [2] and in [6] was “inactive” throughout. Further, the outcome in experiment [5] and in experiment [7] was inactive.
As for `Cc1cc(O)ccc1O`, the Potency result in [3] and in [4] was “inactive” each time. In addition, the outcome in [5], in experiment [9] and in experiment [7] was inactive.
Consider `O=C(CCCN1CC=C(n2c(=O)[nH]c3ccccc32)CC1)c1ccc(F)cc1`, for which the Potency entry in [8], in experiment [2], in experiment [3] and in experiment [4] was “inactive” each time. Moreover, the call in [5], in [9] and in [7] was inactive.
In the case of `CC(=O)NC1(c2cccc(F)c2)CCN(CC[C@@]2(c3ccc(Cl)c(Cl)c3)CN(c3ccccc3)C(=O)CO2)CC1`, the Potency result in [8], in experiment [3] and in experiment [6] was “inactive” each time. For the same compound, the compound was called inactive in [5], in [9] and in [7].
With `CCOc1cccc(-n2cc(C(=O)N3CCN(c4cc(C(=O)O)c5ccccc5c4)CC3)nc2-c2ccc(C)cc2)c1`, the Potency entry in experiment [8], in experiment [3] and in experiment [6] was “inactive” throughout. In experiment [1], the Potency is 20.7 µM (active). The result in [5] and in experiment [7] was inactive.
On to `C/C=C\C/C=C/CCCCCCCCOC(C)=O`, for which the Potency entry in experiment [8], in experiment [2], in experiment [3], in experiment [4] and in experiment [6] was “inactive” throughout. Also, the call in [9] and in experiment [7] was inactive.
`Nc1nc2ccc([N+](=O)[O-])cc2s1`: the Potency result in [8], in experiment [3] and in [6] was “inactive” in each case. Also, the Potency in [4] is 4.33 µM (active). Moreover, the result in experiment [5] and in experiment [7] was inactive.
As to `C=CCc1ccccc1OCC(O)CNC(C)C` (centres undefined), the Potency entry in experiment [1], in experiment [2], in experiment [3] and in experiment [6] was “inactive” each time. Besides, the outcome in experiment [5] and in experiment [7] was inactive.
For `CC1(C)[C@H](C(=O)O)N2C(=O)C[C@H]2S1(=O)=O`, the Potency entry in experiment [3], in [4] and in experiment [6] was “inactive” throughout. Further, the call in [5], in [9] and in experiment [7] was inactive.
On to `CN1C(=O)c2ccccc2C1=O`, for which the Potency result in experiment [1], in experiment [2] and in [3] was “inactive” in each case. Besides, the result in [5], in experiment [9] and in experiment [7] was inactive.
As for `C/C=C/C=C/C=O`, the Potency result in [8], in experiment [2], in [3], in experiment [4] and in experiment [6] was “inactive” each time. Further, the compound was classed as inactive in experiment [5], in experiment [9] and in [7].
As to `C[C@@H](CN(C)C)CN1c2ccccc2Sc2ccccc21`, the Potency result in experiment [8], in experiment [1] and in experiment [3] was “inactive” in each case. For the same compound, in [5], the fluorescence, relative to Rose Bengal was 0.322% [at 18.6 µM]. Moreover, in experiment [6], the fluorescence, % of triamterene was -0.151% [at 18.6 µM]. For the same compound, in experiment [7], the fluorescence, % of fluorescent control was -0.0905% [at 18.6 µM].
For the compound `CCCCCCCCOc1ccc(C(=O)O)cc1`, the Potency entry in experiment [8], in [3] and in experiment [6] was “inactive” throughout. The compound was classed as inactive in [5], in experiment [9] and in experiment [7].
Turning to `O=[N+]([O-])c1cc(C2CCCCC2)c(O)c([N+](=O)[O-])c1`, the Potency entry in experiment [8] and in [6] was “inactive” in each case. Further, the Potency in [2] was 19.3 µM (active); in experiment [3], 0.343 µM (active); in [4], 0.153 µM (active). For the same compound, the result in [5], in experiment [9] and in experiment [7] was inactive.
Consider `CN1C[C@H](C(=O)N[C@]2(C)O[C@@]3(O)[C@@H]4CCCN4C(=O)[C@H](Cc4ccccc4)N3C2=O)C[C@@H]2c3cccc4[nH]cc(c34)C[C@H]21`, for which the Potency result in [8], in experiment [1] and in experiment [3] was “inactive” throughout. For the same compound, the outcome in experiment [5] and in experiment [7] was inactive.
Regarding `OC[C@H]1O[C@@H](n2cnc3c(=S)nc[nH]c32)[C@H](O)[C@@H]1O`, the Potency result in experiment [8], in experiment [2], in [3] and in [6] was “inactive” in each case. Further, the Potency in experiment [4] is 0.211 µM (active). Also, the compound was called inactive in experiment [5] and in experiment [7].
As for `O=[N+]([O-])c1ccc(O/N=C/c2cc(Br)c(O)c(Br)c2)c([N+](=O)[O-])c1`, the Potency result in [8] was “inactive”. The Potency in experiment [2] was 24.2 µM (active); in [3], 12.1 µM (active); in experiment [4], 0.859 µM (active). In addition, the result in experiment [9] and in experiment [7] was inactive.
On to `Cc1ccc2c(Br)cc(Br)c(O)c2n1`, for which the Potency in experiment [8] and in experiment [4] was 23.7 µM (active) throughout. Further, the Potency result in experiment [2], in experiment [3] and in [6] was “inactive” in each case. For the same compound, the compound was classed as inactive in experiment [5], in experiment [9] and in [7].
Consider `CC1(C)O[C@@H]2C[C@H]3[C@@H]4C[C@H](F)C5=CC(=O)C=C[C@]5(C)[C@H]4[C@@H](O)C[C@]3(C)[C@]2(C(=O)CO)O1`, for which the Potency result in experiment [1], in experiment [2] and in experiment [3] was “inactive” each time. Moreover, the fluorescence, relative to Rose Bengal in experiment [5] was 0.174% [at 18.6 µM]. Besides, the fluorescence, % of fluorescein control in [9] is -0.107% [at 18.6 µM]. For the same compound, in experiment [6], the fluorescence, % of triamterene was -0.229% [at 18.6 µM]. The fluorescence, % of fluorescent control in experiment [7] was -0.713% [at 18.6 µM].
